Test results: PubChem BioAssay AID1159580 (chemical genetic matrix, 2015)
Among all 5,500 compounds or so, about 2,000 (36%) were called active. Not shown: some 18% with an inconclusive outcome. Some of the results follow. Values without a mark were called inactive. No stated cut-off is given here; in the data, active means normalized growth mostly below about 0.91 (no sharp cut-off); inconclusive means no clear call, values can overlap the other calls; inactive means mostly above about 0.92.

Assay: chemical genetic growth profiling, strain panel (AID 1159580);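 further: tested at 20 µM; growth read once vehicle control cultures reached saturation at 30 °C; 1 = growth at the plate median or of vehicle wells; lower values mean less growth of the strain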
Conditions: S. cerevisiae deletion strains, growth OD

COc1ccc(NC(=O)/C=C/c2ccc(Cl)cc2)cc1
normalized growth (locus YAL013W, strain DEP1, active compounds read low): 0.992 | normalized growth (locus YAL040C, strain CLN3, active compounds read low): 0.958 | normalized growth (locus YCL061C, strain MRC1 (second series), active compounds read low): 1 | normalized growth (locus YDR150W, strain NUM1, active compounds read low): 1 | normalized growth (locus YDR363W, strain ESC2, active compounds read low): 1.01 | normalized growth (locus YER002W, strain NOP16, active compounds read low): 0.956 | normalized growth (locus YGR229C, strain SMI1, active compounds read low): 0.986 | normalized growth (locus YJR075W, strain HOC1, active compounds read low): 0.98 | normalized growth (locus YMR307W, strain GAS1, active compounds read low): 1.02 | normalized growth (locus YNL175C, strain NOP13, active compounds read low): 0.966 | normalized growth (locus YNL197C, strain WHI3, active compounds read low): 0.977 | normalized growth (locus YNL224C, strain SQS1, active compounds read low): 1 | normalized growth (locus YOR083W, strain WHI5 (second series), active compounds read low): 0.961 | normalized growth (locus YPL241C, strain CIN2, active compounds read low): 1.01

CC(C)OC(=O)Nc1cc(Cl)cc(Cl)c1
normalized growth (locus YAR019C, strain CDC15, active compounds read low): 0.971 | normalized growth (locus YBL105C, strain PKC1, active compounds read low): 0.97 | normalized growth (locus YBR135W, strain CKS1, active compounds read low): 0.964 | normalized growth (locus YBR136W, strain MEC1, active compounds read low): 0.986 | normalized growth (locus YBR160W, strain CDC28, active compounds read low): 0.981 | normalized growth (locus YDL017W, strain CDC7, active compounds read low): 0.974 | normalized growth (locus YDL028C, strain MPS1, active compounds read low): 0.996 | normalized growth (locus YDL101C, strain DUN1, active compounds read low): 0.972 | normalized growth (locus YDL108W, strain KIN28, active compounds read low): 0.98 | normalized growth (locus YDL132W, strain cdc53, active compounds read low): 0.953 | normalized growth (locus YDL214C, strain PRR2, active compounds read low): 0.864 | normalized growth (locus YDR052C, strain DBF4, active compounds read low): 0.993 | normalized growth (locus YDR054C, strain cdc34, active compounds read low): 0.939 | normalized growth (locus YDR226W, strain ADK1, active compounds read low): 0.982 | normalized growth (locus YDR477W, strain SNF1, active compounds read low): 0.873 | normalized growth (locus YER123W, strain YCK3, active compounds read low): 0.845 | normalized growth (locus YER133W, strain GLC7, active compounds read low): 0.764 | normalized growth (locus YFL009W, strain cdc4, active compounds read low): 0.96 | normalized growth (locus YFL029C, strain CAK1, active compounds read low): 0.972 | normalized growth (locus YFR003C, strain YPI1, active compounds read low): 0.972 | normalized growth (locus YFR019W, strain FAB1, active compounds read low): 0.966 | normalized growth (locus YFR028C, strain CDC14, active compounds read low): 0.985 | normalized growth (locus YGR040W, strain KSS1, active compounds read low): 0.838 | normalized growth (locus YGR052W, strain FMP48, active compounds read low): 0.822 | normalized growth (locus YGR092W, strain DBF2, active compounds read low): 0.765 | normalized growth (locus YHR079C, strain IRE1, active compounds read low): 0.754 | normalized growth (locus YHR082C, strain KSP1, active compounds read low): 0.988 | normalized growth (locus YHR205W, strain SCH9, active compounds read low): 0.777 | normalized growth (locus YIL147C, strain SLN1, active compounds read low): 0.987 | normalized growth (locus YJL095W, strain BCK1, active compounds read low): 0.716 | normalized growth (locus YJL128C, strain PBS2, active compounds read low): 0.899 | normalized growth (locus YJL157C, strain FAR1, active compounds read low): 0.902 | normalized growth (locus YJR016C, strain ILV3, active compounds read low): 0.957 | normalized growth (locus YJR066W, strain TOR1 (second series), active compounds read low): 0.883 | normalized growth (locus YJR066W, strain TOR1, active compounds read low): 0.99 | normalized growth (locus YKL048C, strain ELM1, active compounds read low): 0.864 | normalized growth (locus YKL067W, strain YNK1, active compounds read low): 0.857 | normalized growth (locus YKL101W, strain HSL1, active compounds read low): 0.888 | normalized growth (locus YKL193C, strain SDS22, active compounds read low): 0.97 | normalized growth (locus YKL203C, strain TOR2, active compounds read low): 0.944 | normalized growth (locus YLR113W, strain HOG1, active compounds read low): 0.479 (active) | normalized growth (locus YLR133W, strain CKI1, active compounds read low): 0.915 | normalized growth (locus YLR403W, strain SFP1, active compounds read low): 0.853 | normalized growth (locus YML070W, strain DAK1, active compounds read low): 0.848 | normalized growth (locus YMR001C, strain CDC5, active compounds read low): 0.985 | normalized growth (locus YMR205C, strain PFK2 (second series), active compounds read low): 0.898 | normalized growth (locus YMR277W, strain FCP1, active compounds read low): 0.939 | normalized growth (locus YNL006W, strain LST8, active compounds read low): 0.968 | normalized growth (locus YNL020C, strain ARK1, active compounds read low): 0.9 | normalized growth (locus YNL161W, strain CBK1, active compounds read low): 0.969 | normalized growth (locus YNL183C, strain NPR1, active compounds read low): 0.707 | normalized growth (locus YNL207W, strain RIO2, active compounds read low): 0.975 | normalized growth (locus YNL222W, strain SSU72, active compounds read low): 0.978 | normalized growth (locus YNL307C, strain MCK1 (second series), active compounds read low): 0.868 | normalized growth (locus YOL078W, strain AVO1, active compounds read low): 0.974 | normalized growth (locus YOL136C, strain PFK27, active compounds read low): 0.849 | normalized growth (locus YOR061W, strain CKA2, active compounds read low): 0.875 | normalized growth (locus YOR119C, strain RIO1, active compounds read low): 0.85 | normalized growth (locus YOR231W, strain MKK1, active compounds read low): 0.729 | normalized growth (locus YOR329C, strain SCD5, active compounds read low): 0.976 | normalized growth (locus YPL031C, strain PHO85, active compounds read low): 0.756 | normalized growth (locus YPL153C, strain RAD53, active compounds read low): 0.8 | normalized growth (locus YPL204W, strain HRR25, active compounds read low): 0.791 | normalized growth (locus YPL209C, strain IPL1, active compounds read low): 0.973 | normalized growth (locus YPL256C, strain CLN2, active compounds read low): 0.682 (active) | normalized growth (locus YPR025C, strain CCL1, active compounds read low): 0.978 | normalized growth (locus YPR106W, strain ISR1, active compounds read low): 0.959 | normalized growth (locus YPR111W, strain DBF20, active compounds read low): 0.948 | normalized growth (strain NNK1, active compounds read low): 0.963 | normalized growth (strain TSCII, active compounds read low): 0.967
